Data on 68 sequences can be found in PubChem BioAssay AID1508600 (Functional Genomics Laboratory (NCATS/FGL), 2020).

About 3,700 (7%) of roughly 53,000 sequences were called active.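 How the source made its calls: active means gene knockdowns whose robust z-score for IL-1 alpha signal is at least 2 or at most -2, so actives lie on both sides; inactive means the rest.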 This excerpt belongs to a sample that is enriched for actives.

A short description of the experiment: Components of the Cytosolic LPS Sensing Pathway: Gene Identification via Genome-wide siRNA Screen.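 Further: robust z of the log signal after scaling to non-targeting control siRNA wells of the plate.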 To be noted: RAW264.7 macrophages, IL-1a HTRF, actives lie on both sides, screened at 100 nM (by protocol), cells primed 5 h with Pam3CSK4 first. Put shortly:
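RAW264.7; siRNA 100 nM final, RNAiMAX, 48h 37 degrees C; Pam3CSK4 5 h; LipidA + TransIT-TKO 24 h; IL-1a HTRF; CellTiter-Glo viability; robust z vs negative-control median.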
For GCAUGAUGAUGGAGACCGATT against Sox1, the z-score was -1.06 (inactive).
For GGAAAGAAUGAGGAUGUGGTT against Pitx2 the value was -2.07 (active); for GCUCCUCUCCAAGGUCAUUTT against Olfr96, 0.652 (inactive).
As to GGGCAUGCAAUGUUCAUGCTT against Rho, the z-score is 0.095 (inactive).
To GGAUCUAUCUCUAGUCCCGTT against Zfp358 belongs -1.74 (inactive); to GGCACAAAAGAAGAAGAUGTT against Retsat, -1.7 (inactive); to GGAGAACAACAGUAAUUACTT against Reps2, -1.28 (inactive).
To GGUGCAUUAUCUUGGUUCGTT against Hmga2 belongs -2.46 (active); to GGCAAAGCAACAAUAUCUATT against Cct7, -0.809 (inactive).
As to GGUCAUAGGUACGUAUCCGTT against Siglech, the z-score was -0.465 (inactive).
Turning to CCCGUGCCUUCCUUAAAGCTT against Ggt6, the z-score was 0.327 (inactive).
Turning to GGGUCAUCGGAACAGAACUTT against Sult3a1, the z-score is -2.26 (active).
GGACAAUCAGUACCUUAACTT against Tex9: the z-score is -0.375 (inactive).
As for AUUGUAGCAGUGAAUUGGATT against Pdia6, the z-score is -0.121 (inactive).
As to CCGUUACCUUUUAAGCCUGTT against Socs6, the z-score is -1.2 (inactive).
To GUUAUCAGGAAGGAAAGCCTT against Sdhaf4 belongs 0.248 (inactive).
For GGGCUUUCUCAGAAAAGAATT against Olfr508 the value was -1.29 (inactive).
To GCUGACUCCAUCCUAACAGTT against Cideb belongs -2.6 (active); to GCAGUUUCGUUCCUACUCGTT against Cdkn2aipnl, 0.796 (inactive); to GGAAAGAUUGUUUGAAGGCTT against Cask, -0.252 (inactive).
With GGAUCAUUUGUUAAUGUACTT against Ddx3y, the z-score is 0.0896 (inactive).
Turning to CCAGGACAAUAACUCUGAGTT against Aatk, the z-score was -1.28 (inactive).
For GGAUGAAUAUGGUGUUUCUTT against Rnf138 the value was -2.23 (active); for CGUGUGGUGUUGGUAUCAGTT against Spaca1, 0.853 (inactive).
Take GGUCUUUAGCAGAGAAAAUTT against Zfp420: the z-score is -0.201 (inactive).
To “GCUGCGUAGAACCAUAUGCTT against Cst9” belongs -0.802 (inactive).
For CGAUAAAAGAGAGAUGAUUTT against Rap1gds1 the value was 0.699 (inactive); for GGAUGAAGAACUCAGAGUGTT against Slc66a2, -1.24 (inactive).
To GGUACCAGGUAUCUUCAUUTT against Pard6g belongs 2.95 (active).
Regarding GCUCAUGUCUUAUUUGGAUTT against Klhl15, the z-score is -0.393 (inactive).
To CCGACUAAUGCUAAAUCCATT against Pcgf1 belongs 0.897 (inactive); to GGUCAGAAGAGAUCAAAAGTT against Ttc23, -0.0386 (inactive); to GGACCAGGGCAAAAUAUGATT against Pate6, 0.727 (inactive).
To GGUGUGAGUGUCGGAAUCUTT against Islr2 belongs 0.138 (inactive); to GGAAGGUCAAAGUCCUUUATT against Pitpnm2, -0.685 (inactive).
GGUCUUUCCGGCAGUUCUUTT against Rxrg: the z-score was -2.27 (active).
“GGGAAUGAACCUAGAAGAGTT against Tymp”: the z-score was -1.2 (inactive).
For “CGUGUCUGAAGGACUACAATT against 1700052K11Rik” the value was 0.0454 (inactive).
In the case of CCUCAUUGUGUCGUCUUACTT against Zer1, the z-score was -0.421 (inactive).
Regarding CCACUUUAGCUCCUUUAAGTT against Tet3, the z-score is -0.438 (inactive).
For GGCUUAACAGAGAAACACCTT against Lrrc49 the value was 0.563 (inactive).
To GGACCUUGGCCUUACACAATT against Astn2 belongs 2.29 (active); to CGCCAAUAUGGCCAUUGACTT against Ikzf2, -0.304 (inactive); to CGAGUUAGUUUUUCUGGGCTT against Tctex1d4, 0.997 (inactive).
With GCAGUCAAUUCCCUUUUACTT against Ankmy1, the z-score is -0.876 (inactive).
Turning to GGACUGUUUGGAUUGCAUATT against Dock7, the z-score is 0.891 (inactive).
Regarding GGUGACUUCGGAGAAAAGGTT against Sncaip, the z-score was 0.257 (inactive).
For GGAGAAAGUCAAGAUCAAATT against Gpr4 the value was 2.12 (active).
For GCCUAAGAGUUUCAAUAAGTT against Tgtp1 the value was -1.21 (inactive).
For GGGAGUUGUAGUAUUAGUATT against Zfp94 the value was -1.19 (inactive).
Take AGUGGGCUUCAAAUUUCCATT against Aym1: the z-score was -0.551 (inactive).
For “GGCCAACAUCUGCUAUGUCTT against Hao2” the value was -2.58 (active); for GGCCAAUUCCAGUGAGAUGTT against Lgsn, -0.0795 (inactive).
As to GGUGUUGGAGACCAUGGAUTT against Clcn6, the z-score is 0.829 (inactive).
To GGAUUCAAGUUCUCACCGATT against Serpina6 belongs -0.462 (inactive).
Consider CCACAUGUUUGUCUCAAAATT against Gskip, for which the z-score was 1.28 (inactive).
GGAUGAGAAUAUUGAAAGATT against 4932415M13Rik: the z-score was -0.225 (inactive).
For GCAGGAACGUGAGGACCAUTT against Snip1 the value was 0.842 (inactive); for GGCAGCUAUUGCUCUGGAATT against 5730596B20Rik, -0.293 (inactive).
Consider CCAGACAUGAUACUCCGGCTT against Tssk3, for which the z-score was 2.57 (active).
In the case of CGCUCUUUCAGCACAAGAATT against Zfp422, the z-score is -1.57 (inactive).
For GCUAUCAUGAAGCUAAAUGTT against Igf2bp1 the value was 0.267 (inactive).
Turning to GGUCAUCUCCAAACCCUCCTT against Rbpj, the z-score is 1.51 (inactive).
On to GCCCAAAUGAGACUACUUUTT against Ces1e, for which the z-score is -1.24 (inactive).
Turning to GGUGGAUAUAAUAAUUGACTT against Tgfbr3, the z-score is 1.06 (inactive).
GGUAUUCGUGGAGUGGAGATT against Pdcd2l: the z-score was 0.0458 (inactive).
For GGCCAUCUAAUGACCUUCATT against Madd the value was -2.7 (active).
For CCAAGGUGCUGUUGGUAUATT against Ssr2 the value was 0.248 (inactive).
